These entries were drawn from the full list.
aSyn 5UTR act: Activators working through SNCA 5'UTR binding (MLPCN); alpha-synuclein 5'UTR reporter, activators screen; activity score, % (tested at 7.5 µM), hits read low; hit rate 7.1% among 300,000; AID 1814; in the data active = activity score below about -60%
An asterisk follows results filed as active.

SMILES	aSyn 5UTR act
CC(Cc1ccccc1)NC(=O)c1ccc(N)cc1 (centres undefined)	-110*
CCCCn1c(O)c(/C(C)=N/NC(=O)Nc2ccccc2)c(=O)[nH]c1=O	-99*
Cn1ncnc2c(=O)n(C)c(=O)nc1-2	98
COc1ccc(-c2cc(=NCCC(=O)O)c3cc(C)ccc3o2)cc1	-121*
CN(C)C(Cc1ccc(Cl)cc1)C(=O)c1ccccc1 (centres undefined)	-82*
CCOC(=O)c1ccc(NC(=O)C2C3C=CC(O3)C2C(=O)O)cc1 (centres undefined)	-77*
COC1CC(OC2CCC3(C)C(CCC4C3CCC3(C)C(C5=CC(=O)OC5)C(OC(C)=O)CC43O)C2)OC(C)C1OC1OC(COC2OC(CO)C(O)C(O)C2O)C(O)C(O)C1O (centres undefined)	115
N=C1c2ccccc2CN1CC(=O)c1ccccc1	-186*
Cc1ccc(-c2cc(-c3ccc(C)cc3)[n+](-c3ccc(C(=O)[O-])cc3)c(-c3ccc(C)cc3)c2)cc1	83
Cc1ccc2cc3cc(C(=O)N4CCC5(CC4)OCCO5)oc3nc2c1	-69*
O=Cc1cn(Cc2ccc(F)cc2)c2ccccc12	71
Nc1cc2nc3ccccc3nc2cc1N	-64*
COC(=O)c1nc(-c2ccc3c(n2)C(=O)C(N)=C(OC)C3=O)c(N)c(-c2ccc(OC)c(OC)c2O)c1C	97
C/C=C(\C)C(=O)OC1C(C)=C2C(C1OC(=O)CCCCC)C(C)(OC(C)=O)CC(OC(=O)CCC)C1(O)C2OC(=O)C1(C)O (centres undefined)	108
O=C(Nc1ccc(Cl)cc1)OC1CN2CCC1CC2 (centres undefined)	-114*
CCCCCCn1c(=O)c(C(=O)Nc2ncccc2O)c(O)c2ccccc21	92
C[C@@H]1O[C@@H](O[C@H]2C[C@@H](O)[C@]3(CO)[C@H]4[C@H](O)C[C@]5(C)[C@@H](C6=CC(=O)OC6)CC[C@]5(O)[C@@H]4CC[C@]3(O)C2)[C@H](O)[C@H](O)[C@H]1O	114
COc1ccc(-c2cc(C(=O)N3CCC4(CC3)OCCO4)c3ccccc3n2)cc1	-88*
COc1cc2c(c(OC)c1OC)-c1ccc(O)cc1[C@@H](NC(C)=O)CC2	61
Cc1cccc(-n2c(/C=C/c3ccc([N+](=O)[O-])o3)nc3ccccc3c2=O)c1	-212*
C[C@@]1(CO)[C@H](O)CC[C@@]2(C)[C@H]1CC[C@H]1C[C@@H]3C[C@@]12CC[C@]3(O)CO	73
COC(=O)C1=C(c2cc3ccccc3o2)C[C@@H]2CC[C@H]1N2C(=O)N1CCCCC1	66
CCC(C)c1ccc(N2C(=O)NC(=O)/C(=C/c3cccn3CCOc3ccc(C)cc3)C2=O)cc1 (centres undefined)	-65*
CC1=CC(=C2C(=O)NC(=S)NC2=O)C=C(C(F)(F)F)N1Cc1ccccc1	113
COc1cccc(OC)c1C1=NCC(=O)Nc2c1oc1ccc(Br)cc21	59
SMILES	aSyn 5UTR act
CN1C(=O)NC(=O)C(C)(C2=CCCCC2)C1=O (centres undefined)	-71*
N#Cc1ccccc1NC(=O)CN1CC=C(c2ccccc2)CC1	-63*
Cn1c(O)c(Cc2ccc(OCc3ccccc3)cc2)c(=O)n(C)c1=O	-140*
c1ccc(CN2CCc3nc4ccccc4cc3C2)cc1	-171*
O=C1NC(=O)C(C(CC(=O)c2ccccc2)c2ccccc2)C(=O)N1 (centres undefined)	-65*
C[C@]12C=CC(=O)C=C1C=C[C@@H]1C2CC[C@]2(C)C(=O)CCC12 (some centres undefined)	-120*
COc1ccc(-c2cc(=Nc3ccccc3)c3cc(C)ccc3o2)cc1	-100*
C/C=C(\C)C(=O)N[C@@H](c1ccccc1)[C@@H](O)C(=O)O[C@H]1C[C@@]2(O)[C@@H](OC(=O)c3ccccc3)C3[C@](C)(C(=O)[C@H](O)C(=C1C)C2(C)C)[C@@H](O)C[C@H]1OC[C@@]31OC(C)=O (some centres undefined)	98
CCCCCCCSc1cc(OC)c(CCNC)cc1OC	121
CN(C)C(=O)Oc1ccc(-c2cn3cc(C(F)(F)F)ccc3n2)cc1	-86*
CN(C)c1ccc(/C=C2/C(=N\O)C3CCN2CC3)cc1	-133*
Cc1ccc(N2C(=O)NC(=O)/C(=C/c3cnn(-c4ccc(C)cc4)c3)C2=O)cc1	-72*
CC(=O)Nc1ccccc1C(=O)OCC(=O)c1ccc2c(c1)OCCO2	-62*
CCCC(=O)Nc1cc(C(=O)N2CCC3(CC2)OCCO3)ccc1S(=O)(=O)c1ccc(C)cc1	35
COc1ccc(-[n+]2c(-c3ccccc3)cc(-c3ccccc3)cc2-c2ccccc2)cc1	81
COC(=O)c1ccc(CC(C(=O)c2ccccc2)N(C)C)cc1 (centres undefined)	-154*
CN1C(=O)C(=Cc2ccc(OCC(=O)Nc3ccccc3)cc2)C(=O)N(C)C1=O	-78*
Cc1cc(C(=O)CS(=O)(=O)c2ccc(F)cc2)cc(C)c1OC(=O)N(C)C	-135*
O=[N+]([O-])c1ccccc1-c1cc(-c2ccccc2)cc(-c2ccccc2)[n+]1Cc1ccccc1Cl	64
Cc1cc(N(CCCl)CCCl)ccc1/C=N/N=C(\N)c1cnccn1	-74*
CC(=O)OC1CC[C@]2(C#N)[C@H]3CC[C@]4(C)[C@H](C5C=CC(=O)O5)CCC4(O)C3CCC2(O)C1 (some centres undefined)	85
Nc1ccc2c(c1)Cc1ccccc1-2	-175*
Cc1cc(C(=O)N=Nc2c(O)n(C)c3ccccc23)c(C)o1	-180*
O=C1Nc2ccccc2/C1=C/c1nc2ccccc2c(=O)n1-c1ccc(O)cc1	-77*
CCCCCCOC(=O)c1ccccc1N	-136*
SMILES	aSyn 5UTR act
COc1ccc(-c2cc(=NCC(=O)O)c3ccccc3o2)cc1	-128*
COc1ccc(C[C@H]2NC[C@H](O)[C@H]2OC(C)=O)cc1	112
CC1CCN(CC(=O)c2ccccc2Cl)CC1	-134*
CCC(=NC(C)c1ccccc1)c1c(O)[nH]c(=O)[nH]c1=O (centres undefined)	57
O=[N+]([O-])c1ccccc1CNCCc1ccc(F)cc1	-111*
Clc1ccc2sc(C3CCNCC3)nc2c1	-159*
C[C@H]1C[C@@H](C)C(=O)[C@@H]([C@H](O)CC2CC(=O)NC(=O)C2)C1	97
CCC(CC)NCc1c[nH]c2ccccc12	-62*
O=c1[nH]c(=S)[nH]c(O)c1N=Nc1ccc(OC(F)F)cc1	-92*
O=C1NC(c2cccnc2)Nc2sc3c(c21)CCCC3 (centres undefined)	-98*
O=C(C1CC(c2ccccc2O)=NO1)N1CCC2(CC1)OCCO2 (centres undefined)	-68*
CCOc1ccc(-c2c(C)n(-c3ccc(OCC)cc3)c3[n+]2CCCCC3)cc1	62
Cc1cc(N2CCOCC2)nc2ccc(NC(=O)CCC(=O)N3CCC4(CC3)OCCO4)cc12	-88*
Cc1ccc(CN2C3CCCC2CC(NC(=O)Nc2cccc(F)c2)C3)cc1 (centres undefined)	-99*
CCC(=O)c1ccc(OC(=O)N(C)c2ccccc2)cc1	-118*
CCCCCCn1c(=O)c(C(=O)Nc2c(C)n(C)n(-c3ccccc3)c2=O)c(O)c2ccccc21	-76*
CN(C)C(=O)Oc1ccc2c(c1)O/C(=C\c1cccc(Cl)c1)C2=O	-72*
Cc1c2ccncc2c(C)c2c1[nH]c1ccccc12	114
